# ± gives the standard deviation of the averaged measurements. Whole data set: some 25,000 sequences, median “ln(normalized median fluorescence intensity)” near 7.9, cut for the highest 2% near 11. The sample holds the highest values, similar sequences and a random draw of the others, so the mix is not that of the screen.
# System: PfAP2-I AP2 domain 3 (GST-tagged)
# Assay: gcPBM binding intensity (ln(normalized median fluorescence intensity)); higher = stronger DNA binding
# Method in brief: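 Binding intensity values are the highest Masliner-normalised natural-log median intensity among replicate spots of either probe orientation. The binding step lasted 1 h in 1× PBS with 1% milk, 0.2 mg/ml BSA, 0.5% salmon testes DNA and 0.03% Triton X-100, using GST-tagged P. falciparum DNA-binding domains expressed in E. coli on an Agilent 4 × 180k array of primer-extended double-stranded 36-bp intergenic genomic probes plus negative controls. Alexa488 anti-GST antibody and a 488 nm scan detected bound protein.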
row,Sequence,gcPBM binding intensity (ln)
1,AAAATTGTGCTTTCACGGACACAAGATCGAAATAGA [XGTACX_site4068],8.62 ± 0.16
2,GTAATTTTTTTCTATACACACATATCTATAATATAT [CACACA_site7284],8.09 ± 0.6
3,ATAAAAATAAAAAGTGTGCACACAAAAATATATATA [GTGCAC_site9931],9.96 ± 0.33
4,TATAAATTTATACCAGTGCATTTTGAAATATATATA,9.47 ± 0.057
5,TTTTATATCTACCTTTGTACATATTTATTTTTTTTA [XGTACX_site7872],8.01 ± 0.74
6,TTTGGAATATTAATTGTGCACTTAAAAAGTTAATTA,11 ± 0.35
7,ATTTTTATTCAGTTCACACACGCTTTAATATTATAT [CACACA_site3465],8.3 ± 0.58
8,AGAAGAAAAGTAAAAAGTACATTATTCATGGCCTAT [XGTACX_site5601],7.46 ± 0.7
9,TTTCTTTTTAAATAGGTGCATATTTTTATAAATATA,9.95 ± 0.42
10,TACACCCATAGACACACACACACGCATAAAAAAAAA [CACACA_site8428],8.36 ± 0.34
11,AATATAAATAATTATACACACTTAATATATATATAC [CACACA_site5533],7.9 ± 0.33
12,ATGTTCATTATATGCACACATATATATAAATGTAAT [CACACA_site2908],9.34 ± 0.3
13,TATTATAATAAAATATGTACACACATACACACATAT [XGTACX_site2360],7.98 ± 0.41
14,AAAATTTAATATAATGCACACATAAAAAAAAAAAAT [CACACA_site8425],11.1 ± 1
15,GTATTATTATTTTATGCATGTACATTGAATTATATT [TGCATGCA_site34],8.26 ± 0.44
16,AGTTTGTTTTTTTTTTTTTTTTCCTGTCACAAACAA [CACACA_negctrl_site1093],8.22 ± 0.62
17,AACTTTTTTATATGCACACATAAACAAGGATATATA [CACACA_site2874],10.1 ± 0.49
18,CGATTTTTTAAGTTTGTGCACTTAAAAACTATAACA,10.9 ± 0.54
19,TACGTCTTTTTTTTGGTGCATAATTTTTTTGTACAA,11.2 ± 0.44
20,CTTTTTAAATTAAAATGTACAGAAAAATATTATTAT [XGTACX_site8760],7.72 ± 0.69
21,TATTACATACATATCTGTACATATATTAATGCACAA [XGTACX_site3315],11.6 ± 1
22,ATATATATATATATATGTACTAATTAATATTTCGAG [XGTACX_site580],9.45 ± 0.49

row,Sequence,gcPBM binding intensity (ln)
1,TTAATTAATTTTTCAGTGCAAATAAAAAATATTTAA,10.4 ± 0.64
2,ACAAATTGTTAAAGGTGTACAATACATATATAAGAA [XGTACX_site4906],8.46 ± 0.56
3,CTTGTGCTTTATAGGGTGCACATTTTGTTTTGGTAA [GTGCAC_site9899],11 ± 0.46
4,TTTAATTTATATTTTGTGCACATCTTATTATATATA [GTGCAC_site9630],10.5 ± 0.21
5,TATTTCTTATTACATACACACATATACATAGATGAC [CACACA_site5729],8 ± 0.55
6,TTATGTTCTTTAAAACCACACACCCCCCAACCCCCC [CACACA_site8742],10.9 ± 0.44
7,TTTTTTTTCTAAATTATATGAAAATATATGTTATGT [GTGCAC_negctrl_site85],7.79 ± 0.23
8,ACATATTAAATATGAGTGCAATATATATATATATAA,10.9 ± 0.43
9,CCGATATAATGGAAAACACACAAAAGATATATATAT [CACACA_site2683],9.01 ± 0.15
10,TATATATTATATAAGAGTACATATAATTATAGTTTT [XGTACX_site5039],7.71 ± 0.52
11,ACAAAAAAAATAAGCACACATATATATATATATATA [CACACA_site816],9.38 ± 0.36
12,GGGAAAATAAATAAAGTGCAGATATTAAAAGTTGTA,8.85 ± 0.31
13,TGTTTTATTTAGAAGGTGCACATTAATATTAAATAA,11.3 ± 0.45
14,CCCATGCATTTTTGCACACACATATATTTATAAATA [CACACA_site6785],9.75 ± 0.17
15,TTACAAAAATGTGGTTGTACACAAACAAAAAAAATA [XGTACX_site8506],8.35 ± 0.29
16,GTGAAATATGCAAACACACACGAGAAAAATGTATAT [CACACA_site7488],8.19 ± 0.91
17,TATATATATATAATAGTGCATAAATAAATATATAAA,11.2 ± 0.45
18,AGGAAAATTTTATTTGCACACATTATTACGTCTAAA [CACACA_site2337],9.9 ± 0.4
19,TATAAATACATACGTACACACAAATATTAAAATATA [CACACA_site5129],7.905 ± 0.007
20,GTTCATAAATTAAACACACACACACCCCTGGATACC [CACACA_site3331],9.115 ± 0.021
21,TATTAAAAGTAAAAAACACACATGGATATATACATA [CACACA_site3959],7.67 ± 0.64
22,AAGGAAAAAACAAATACACACAAAAACGCATTATAA [CACACA_site3466],7.87 ± 0.71

row,Sequence,gcPBM binding intensity (ln)
1,CATCATCTTTTAAAGGTGCATAATAATATTGTTAAT,11.4 ± 0.69
2,ACATAATTATTATGCACACATATTTTTATGTATTTA [CACACA_site698],10.3 ± 0.48
3,CGTTGTAGGGAATGTAGTACAGTTATTATTTTATTA [XGTACX_site2429],7.88 ± 0.24
4,TTCTATTTTTTAAAAGTGCATATTATAAATATATAT,9.63 ± 0.11
5,AGCAATTTGGGGTGTACACACACCTTATTTAAATTA [CACACA_site1157],8.23 ± 0.22
6,AAGCATATTATAAACACACACTGTATAAAGATATAT [CACACA_site6277],7.66 ± 0.67
7,ATAAGATAGGCATATACACACATTTATTTACAGATA [CACACA_site5754],7.71 ± 0.67
8,AAAATTAAAATATCACGTACGAAGAAAAAATTAAGA [XGTACX_site6437],7.86 ± 0.54
9,ATGAAACAGTAACATTGTACTTTTACAAAAAAATAA [XGTACX_site806],7.7 ± 0.33
10,TGCAATTTAATATGAGTGCATATATTGAGAAAATAC,10.04 ± 0.035
11,ATATTACAAATATAATGTACAAAATATAAATATGCA [XGTACX_site8106],7.62 ± 0.3
12,ATTCAAAAGGTTTAATGTACGTGATGTTTCACAAAT [XGTACX_site784],7.74 ± 0.5
13,TATGGTTTTAAAAAATGTACGCAAGTGCGTTAATTT [XGTACX_site3945],11.2 ± 0.93
14,AATTTAATATAATGCACACATAAAACAAAAACAAAA [CACACA_site529],10.8 ± 0.72
15,ACATATACAAGACACACACACAACGTTTTAATAAAT [CACACA_site7017],8.12 ± 0.46
16,TTTCTTTTTTTTTGAAGTACATAAAAATATAAAAAA [XGTACX_site311],8.03 ± 0.085
17,TAGATTATTATACTAGTGCAAATTATTTAAGAAAAA,10 ± 0.34
18,GTTTATTTATTTTATGTGCACATATAACAAAAAAAA,10.36 ± 0.028
19,ATATGAAACATGAAGGTGCATAATGTGTATATTTAT,11.3 ± 0.69
20,ATATTGTTATATGTTTGTACATATTTTTTATATTTT [XGTACX_site6834],7.7 ± 0.64

# From the supplement of paper PMC11417369
